Measurements reported in a collection of fitness landscapes (doi:10.1016/j.celrep.2020.107928).
In all, about 81,000 sequences were measured (“one-hybrid fitness for binding parS DNA”: median about -0.17, highest 2% from about 0.51 on). Many of the other results were omitted from the sample, so the highest values are more common in it than they were.

B1: Caulobacter ParB omega fusion; a variant is named by its letters at X, in order, B8GW30 (parent)
chain: MESVVVGEPGMSEGRRGLGRGLSALLGEVDAAPAQAPGEQLGGSREAPIEILQRNPDQPRRTFREEDLEDLSNSIREKGVLQPILVRPSPDTAGEYQIVAGERAWRAAQRAGLKTVPIMVRELDDLAVLEIGIIENVQRADLNVLEEALSYKVLMEKFERTQENIAQTIGKSXSHVANXMRLLXLPDEVQSYLVSGELTAXHARAIAAAADPVALAKQIIEGGLSVRETEALARKAPNLSAGKSKGGRPPRVKDTDTQALESDLSSVLGLDVSIDHRGSTGTLTITYATLEQLDDLCNRLTRGI

Variants of: B1
Assay: one-hybrid fitness for binding parS DNA (scaled: cognate 1, non-cognate 0); higher = stronger binding
Conditions: with parS DNA site
Summary of the method: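 Fitness is the rescaled log change in variant-to-wild-type read ratio, measured by Illumina sequencing of plasmids before and after bacterial one-hybrid selection. The scale puts cognate at 1 and non-cognate at 0. Selection of Caulobacter ParB libraries, four specificity codons randomised, took place in E. coli USO with a HIS3 reporter, site 19 bp from the promoter, over 48 hours at 37°C on M9-minus-histidine with 0.1 mM IPTG and 5 mM 3-AT.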

Point of comparison: RCFC, “one-hybrid fitness for binding parS DNA” value 1.03. Against it:
- PLPS — lower, ≤ 0.2
- QYNK — lower, ≤ 0.2
- EHAS — lower, ≤ 0.2
- VMVC — lower, ≤ 0.2
- RHYV — lower, ≤ 0.2
- SIFD — lower, ≤ 0.2
- LPVS — lower, ≤ 0.2
- RAMD — lower, ≤ 0.2
- RTMH — lower, ≤ 0.2
- RFMH — lower, ≤ 0.2
- RTMS — lower, 0.981
- RTMD — lower, ≤ 0.2
- RAMH — lower, ≤ 0.2
- RFMP — lower, ≤ 0.2
- RFMS — lower, 0.983
- RAMS — lower, 1.02
- TRVI — lower, ≤ 0.2
- NMKR — lower, ≤ 0.2
- LWSA — lower, ≤ 0.2
- HELA — lower, ≤ 0.2
- TPTY — lower, ≤ 0.2
- TLRR — lower, ≤ 0.2
- RTVA — lower, 0.566
- DTKA — lower, ≤ 0.2
- RTKA — lower, 0.808
- NTKA — lower, ≤ 0.2
- NTVA — lower, ≤ 0.2
- WIMN — lower, ≤ 0.2
- RIYI — lower, ≤ 0.2
- TADM — lower, ≤ 0.2
- QLFQ — lower, ≤ 0.2
- KDMG — lower, ≤ 0.2
- RKAH — lower, ≤ 0.2
- RKFQ — lower, ≤ 0.2
- RKFG — lower, 0.946
- RKFK — lower, ≤ 0.2
- RKAN — lower, 0.343
- RKAG — lower, 0.959
- VRYQ — lower, ≤ 0.2
- SMCS — lower, ≤ 0.2
- TFRT — lower, ≤ 0.2
- GREF — lower, ≤ 0.2
- GPDK — lower, ≤ 0.2
- TATR — lower, ≤ 0.2
- NFFG — lower, ≤ 0.2
- DFAG — lower, ≤ 0.2
- RFAG — lower, 0.941
- KFFG — lower, ≤ 0.2
- NFAG — lower, ≤ 0.2
- RFFG — lower, 0.776
- SCLF — lower, ≤ 0.2
- FALR — lower, ≤ 0.2
- IHMV — lower, ≤ 0.2
- LILG — lower, ≤ 0.2
- TTYT — lower, ≤ 0.2
- KWSC — lower, ≤ 0.2
- LCWL — lower, ≤ 0.2
- RELC — lower, ≤ 0.2
- RDLC — lower, ≤ 0.2
- RSLK — lower, ≤ 0.2
- RCLC — lower, 1.02
- RSLC — lower, 0.939
- RPLC — lower, ≤ 0.2
- QCAL — lower, ≤ 0.2
- RIIL — lower, ≤ 0.2
- MQLE — lower, ≤ 0.2
- WYDG — lower, ≤ 0.2
- RSFC — lower, 0.892
- RPFC — lower, ≤ 0.2
- RDFC — lower, ≤ 0.2
- REFC — lower, ≤ 0.2
- RSFM — lower, 0.292
- DKNG — lower, ≤ 0.2
- YTIY — lower, ≤ 0.2
- SSYC — lower, ≤ 0.2
- RIKT — lower, 0.772
- RIVN — lower, 0.407
- RIVT — lower, 0.788
- RIKF — lower, 0.303
- RIVH — lower, ≤ 0.2
- RIKM — lower, 0.325
- RAAC — lower, 0.98
- RAAR — lower, ≤ 0.2
- RAAY — lower, 0.478
- RAFC — lower, 0.925
- RAFF — lower, 0.249
- RAFM — lower, 0.331
- SIFS — lower, ≤ 0.2
- QSTM — lower, ≤ 0.2
- HPTI — lower, ≤ 0.2
- RPPA — lower, ≤ 0.2
- NRIA — lower, ≤ 0.2
- RRPA — lower, 0.574
- RCPA — lower, 0.432
- RRIA — lower, 0.828
- NRNI — lower, ≤ 0.2
